From PubChem BioAssay (NCATS) come the findings set out here.

The structures appear in SMILES notation. Inconclusive results are not listed. The source made the active and inactive calls. Unless noted, the call rests on the fitted dose curve; in most records, active means well fitted curve in the direction sought with a large enough effect; inconclusive means small, poorly fitted or top-dose-only effect, or another doubt; inactive means no such curve, though single readings can be large; an effect the other way counts as inactive or inconclusive.

Assay [1] in a line: Quantitative High-Throughput drug screen in 47 multiple myeloma cell lines against the NCATS MIPE library collection: PE2_PLB cell viability assay (AID 1919869). Further: nearly all actives have a fitted effect of over 35% in size. Further: potency means the concentration at half of the fitted maximal effect. The gist of the method:
(§1)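 Cells were exposed to library compounds for 48 hours, after which ATP was measured by CellTiter-Glo. Signal was taken as median relative luminescence units.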

Assay [2] can be described thus: Quantitative High-Throughput drug screen in 47 multiple myeloma cell lines against the NCATS MIPE library collection: PCM6_Riken cell viability assay (AID 1919870). Further: nearly all actives have a fitted effect of over 30% in size. Further: potency means the concentration at half of the fitted maximal effect. The gist of the method: as §1
The nature of assay [3]: Quantitative High-Throughput drug screen in 47 multiple myeloma cell lines against the NCATS MIPE library collection: KMS11_JCRBsus cell viability assay (AID 1919873). Further: nearly all actives have a fitted effect of over 50% in size. Further: potency means the concentration at half of the fitted maximal effect. The gist of the method: as §1
A short description of assay [4]: Quantitative High-Throughput drug screen in 47 multiple myeloma cell lines against the NCATS MIPE library collection: KMS28BM_JCRB cell viability assay (AID 1919874). Further: nearly all actives have a fitted effect of over 35% in size. Further: potency means the concentration at half of the fitted maximal effect. In a few lines: as §1
A short description of assay [5]: qHTS drug screen for cell cycle checkpoint inhibitors in PARPi-resistant BRCA-mutant ovarian cancer cell lines. (AID 1963452; calls by dose curve). Particulars: PEO1/OlaR viability, CellTiter-Glo luminescence, 96 h, stronger effect = lower value. In a few lines: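 PEO1, PEO4 and PEO1/OlaR ovarian cancer cells, 600 per well, exposed 96 h at 37C to a dilution series. Viability read by CellTiter-Glo luminescence, normalized to DMSO and empty wells; activity summarized as Z-AUC.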
A general note: Quantitative high-throughput screening tests each substance at several concentrations.

A short description of assay [6]: Quantitative High-Throughput drug screen in 47 multiple myeloma cell lines against the NCATS MIPE library collection: RPMI8226_ATCC cell viability assay (AID 1919871). Further: nearly all actives have a fitted effect of over 30% in size. Further: potency means the concentration at half of the fitted maximal effect. The gist of the method: as §1
A short description of assay [7]: Quantitative High-Throughput drug screen in 47 multiple myeloma cell lines against the NCATS MIPE library collection: OPM2_DSMZ cell viability assay (AID 1919872). Further: nearly all actives have a fitted effect of over 30% in size. Further: potency means the concentration at half of the fitted maximal effect. The gist of the method:
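Myeloma cells (500 per well) were exposed to MIPE 4.0 compounds by pin transfer and incubated 48 hours at 37C, 5% CO2. Viability was read as ATP by CellTiter-Glo luminescence, normalised to DMSO (100%) and media-only (0%) wells.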

Assay [8] is described as follows: qHTS for identification of novel therapeutic agents for treatment of microphthalmiaassociated transcription factor (MiT) renal cell carcinoma (RCC) (AID 1963991). As to conditions: CellTiter-Glo, 48 h, stronger effect = lower value. In a few lines: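 Three TFE3-fusion RCC lines (UOK109, UOK124, UOK145), 500 cells/well in complete medium, were treated with MIPE 4.0 compounds for 48 hours at 37 C. Viability was by CellTiter-Glo luminescence, normalized to DMSO (100%) and empty wells (0%); curves fitted over 11 concentrations.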

Assay [9] in a line: qHTS profiling for inhibitors of Plasmodium falciparum proliferation (AID 504749). Further: nearly all actives have a fitted effect of over 60% in size. Further: potency means the concentration at half of the fitted maximal effect.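 On activity, negative = inhibition: 0% = DMSO vehicle and full inhibition = artemisinin control.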 As to conditions: P. falciparum in erythrocytes, SYBR Green DNA, 72 h, at 28.7 µM (top of the series). The gist of the method: (§2)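 Each compound contacts P. falciparum-infected red blood cells for 72 h at 37 C; lysis buffer (Tris, EDTA, saponin, Triton X, SYBR Green I) is added and fluorescence measured next morning; values normalized to controls.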

In a further assay the test system is 3D7. The assay is described as above. As to conditions: P. falciparum in erythrocytes, SYBR Green DNA, 72 h; series mostly up to 28.7 µM. In a few lines:
as §2

A further assay has as its system AA1029. The description is as above. As to conditions: P. falciparum in erythrocytes, SYBR Green DNA, 72 h; series mostly up to 28.7 µM. The gist of the method:
as §2

For a further assay, the system named is AS120. The assay is described as above. As to conditions: P. falciparum in erythrocytes, SYBR Green DNA, 72 h; series mostly up to 28.7 µM. In a few lines: as §2
The subject of the next assay is ATS189. The assay is described as above. Particulars: P. falciparum in erythrocytes, SYBR Green DNA, 72 h; series mostly up to 28.7 µM. In a few lines:
as §2

Another assay deals with ATS95. The description is as above. As to conditions: P. falciparum in erythrocytes, SYBR Green DNA, 72 h; series mostly up to 28.7 µM. In a few lines: as §2
Another assay relates to C2A. The assay is described as above. As to conditions: P. falciparum in erythrocytes, SYBR Green DNA, 72 h; series mostly up to 28.7 µM. In a few lines: as §2
The next assay relates to CP185. The assay is described as above. As to conditions: P. falciparum in erythrocytes, SYBR Green DNA, 72 h; series mostly up to 28.7 µM. The gist of the method: as §2
The next assay deals with CP191. Described as above. Particulars: P. falciparum in erythrocytes, SYBR Green DNA, 72 h; series mostly up to 28.7 µM. In a few lines:
as §2

The next assay concerns CP194. The description is as above. As to conditions: P. falciparum in erythrocytes, SYBR Green DNA, 72 h; series mostly up to 28.7 µM. The gist of the method:
as §2

[10] abbreviates: measured here: PEO1 parental Z-AUC.
Setting [11] is: TFE3-RCC UOK109 viability, measured here: UOK109 Z-AUC.
Setting [12] is: TFE3-RCC viability, measured here: UOK124 Z-AUC.
Where [13] appears, read: TFE3-RCC viability, measured here: UOK145 Z-AUC.

Turning to `CNc1nccc(-c2cccnc2Oc2cc(C(=O)Nc3cccc(C(F)(F)F)c3)ccc2C)n1`, the Potency was 6.62 µM (active) in assay [1], 4.18 µM (active) in assay [2], 18.7 µM (active) in [3] and 23.5 µM (active) in assay [4]. Moreover, the Z-AUC in assay [5] was 0.523 (inactive); in [5] (setting [10]) it was -0.637; in assay [5] (measured here: PEO4 Z-AUC) it was 0.0306.
For `Cc1c(C)n(Cc2ccc(-c3ccccc3C(=O)O)cc2)c2ccc(C(=O)N[C@@H](C)c3ccc([N+](=O)[O-])cc3)cc12`, the values for the Potency in [1] and in assay [3] were 11.8 µM (active) and 18.7 µM (active), respectively. In addition, the Potency entry in assay [6] and in assay [7] was “inactive” each time. The Z-AUC is 0.131 (inactive) in [5], 0.774 in assay [5] (setting [10]) and 0.226 in [5] (measured here: PEO4 Z-AUC).
On to `O=C(NCCS(=O)(=O)c1ccc(C(F)(F)F)cn1)c1ccc(Cl)cc1`, for which the Potency entry in [1], in [2], in assay [3] and in assay [4] was “inactive” each time. For the same compound, the Z-AUC in [5] is 0.591 (inactive); in assay [5] (setting [10]), 0.415; in [5] (measured here: PEO4 Z-AUC), 0.479. Moreover, the z-score in assay [8] (setting [11]) is -0.45; in assay [8] (setting [12]) it was 0.348; in [8] (setting [13]), 0.45.
For `Cc1ccc2nc(NC(=O)CSc3nc4c(c(=O)n3-c3ccccc3)SCC4)sc2c1`, the Potency is 9.35 µM (active) in assay [1]; 16.6 µM (active) in assay [6]; 20.9 µM (active) in assay [7]; 8.33 µM (active) in assay [3]; 9.35 µM (active) in [4]. Further, the values for the Z-AUC in assay [5], in assay [5] (setting [10]) and in [5] (measured here: PEO4 Z-AUC) were 1.55 (inactive), 1.46 and 1.44, respectively.
As for `CC1(C)O[C@@H]2C[C@@H]3[C@H]4C[C@@H](F)C5=CC(=O)C=C[C@]5(C)[C@@]4(F)[C@@H](O)C[C@]3(C)[C@]2(C(=O)CO)O1`, the Potency is 1.18 µM (active) in [1], 0.0083 µM (active) in assay [6], 0.0042 µM (active) in [3] and 15.1 µM (active) in the assay on CP194. Besides, the Potency result (in [7]; in the assay with 3D7; in the assay with AA1029; with AS120; in the assay with ATS189; in the assay with ATS95) was “inactive” throughout. The Potency entry with C2A, with CP185 and in the assay with CP191 was “inactive” throughout. Moreover, the activity, negative = inhibition was 4.83% (inactive) in [9] (parasite line A) and 2.94% (inactive) in [9] (parasite line B).
For `C[C@]12CC[C@H](O)CC1=CCC1C2CC[C@]2(C)C(n3cnc4ccccc43)=CCC12` (stereo partly drawn), the Potency result in assay [1], in assay [2], in assay [3] and in assay [4] was “inactive” each time. The results for the Z-AUC in assay [5], in assay [5] (setting [10]) and in [5] (measured here: PEO4 Z-AUC) were 0.586 (inactive), 1.13 and 0.642, respectively. Further, the z-score is 0.298 in assay [8] (setting [11]), 0.603 in [8] (setting [12]) and -0.0216 in [8] (setting [13]).
Turning to `Cc1ccc(S(=O)(=O)Nc2cc(Cl)ccc2C(=O)Nc2nc(-c3ccccc3)cs2)cc1`, the figures for the Potency in assay [1], in [6] and in assay [3] were 5.9 µM (active), 16.6 µM (active) and 10.5 µM (active), respectively. Besides, the figures for the Z-AUC in assay [5], in assay [5] (setting [10]) and in [5] (measured here: PEO4 Z-AUC) were -0.703 (inactive), -0.778 and -1.08, respectively.
